Drawing on PubChem BioAssay (Tox21), this text covers outcome for 40 compounds.

Active and inactive are the calls of the source. Calls follow the shape of the dose curve; as a rule, active = well fitted activation curve with a large enough effect in the repeat runs; inconclusive = weak or mixed curves; inactive = flat fitted curve, though single readings scatter.

The experiment is described as follows: A CellTox Green Cytotoxicity Assay to monitor cytotoxicity in HEK293 cells - 0 hour (AID 1224869). Also: nearly all actives have a fitted effect of over 50% in size. To be noted: CellTox Green fluorescence; series mostly up to 76.8 µM. The text has this: National Center for Advancing Translational Sciences [NCATS]
NIH Chemical Genomics Center [NCGC]
U.S. Environmental Protection Agency [EPA]
National Institutes of Environmental Health Sciences [NIEHS]
National Toxicology Program [NTP]
Cell-based models are critical for drug discovery. Determining the natural cytotoxic effects resulting from test compounds is an essential research activity. A CellTox Green Cytotoxicity Assay to monitor cytotoxicity in real time of continues cell culture during 40 hours of the compound treatment was used to screen Tox21 10K library compounds in Hek293 cells. CellTox Green Cytotoxicity Assay is a nonlytic, homogeneous, biofluorescent method to measure cytotoxicity in cell culture after experimental manipulation. The assay system uses a proprietary asymmetric cyanine dye that is excluded from viable cells but preferentially stains the dead cell's DNA. […] Viable cells produce no appreciable increases in fluorescence. Therefore, the fluorescence signal produced by the binding interaction with dead cell DNA is proportional to cytotoxicity.
The mixture of Hek293 cell suspension and reagents were dispensed at 600cells/6 ul/well in 1536-well tissue culture treated black solid bottom plates using a Multidrop dispenser. After the assay plates were incubated at a 37 C/5% CO2 incubator for 5 hours, 23 nL of compounds dissolved in DMSO, positive and negative controls was transferred to the assay plate by a pintool work station. The plates were incubated at 37 C for 40 hours. The fluorescence intensity were measured at 0h, 8h, 16h, 24h, 32h and 40h time points using ViewLux plate reader during compound treatment.
As for `CC(=O)CC(C)(C)O`, the result was inactive.

As for `Clc1ccccn1`, the compound was classed as inactive.

For the compound `CCCCC(C=O)CC` (stereo not given), the call was inactive.

Regarding `C=CC(C)CCCC(C)(C)O` (stereo not given), the call was inactive.

Regarding `O=C(O)CCCCCCCCC(=O)O`, the result was inactive.

In the case of `CN(C)c1ccc(O)c2c1C[C@H]1C[C@H]3[C@H](N(C)C)C(=O)C(C(N)=O)=C(O)[C@@]3(O)C(=O)C1=C2O`, the call was inactive.

On to `C[Si]1(C)O[Si](C)(C)O[Si](C)(C)O[Si](C)(C)O1`, for which the result was inactive.

As to `Nc1ccc(Cl)c(N)c1`, the compound was called inactive.

In the case of `COc1ccc(N)c(C)c1`, the compound was classed as inactive.

For the compound `CC(=O)OCc1ccccc1`, the compound was classed as inactive.

For `CSc1ccc(Cl)cc1`, the call was inactive.

Regarding `CN(C)CCOC(=O)COc1ccc(Cl)cc1`, the compound was classed as inactive.

Regarding `CCCCCCCCCCCCCCCCO`, the compound was classed as inactive.

For the compound `CC(C)(C)c1cc(Cc2cc(C(C)(C)C)c(O)c(C(C)(C)C)c2)cc(C(C)(C)C)c1O`, the compound was called inactive.

Consider `CCOCC(=O)O`, for which the call was inactive.

As for `O=C(O)/C=C/C(=O)O`, the outcome was inactive.

As to `CCNc1cccc(C)c1`, the compound was called inactive.

`CC(=O)c1ccc(O)cc1`: the call was inactive.

`CCO[Si](CCC#N)(OCC)OCC`: the compound was classed as inactive.

Take `CN/C(=C\[N+](=O)[O-])NCCSCc1csc(CN(C)C)n1`: the compound was called inactive.

Turning to `N[C@H](Cc1c[nH]c2ccccc12)C(=O)O`, the compound was classed as inactive.

With `CC(=O)OC1CC(C)OC(C)O1` (stereo not given), the result was inactive.

On to `OCc1cccc(Oc2ccccc2)c1`, for which the compound was called inactive.

On to `NCCCCCCN`, for which the result was inactive.

In the case of `CC1(C)NC(=O)NC1=O`, the compound was classed as inactive.

Regarding `C=C(C)CNCC`, the compound was called inactive.

On to `NC(=S)NNC(N)=S`, for which the compound was classed as inactive.

`Cc1ccc(C(C)C)c(O)c1`: the call was inactive.

Take `CCCCCCCC=O`: the call was inactive.

Take `CC(C)c1cccc(C(C)C)c1`: the compound was called inactive.

With `NCCN1CCNCC1`, the outcome was inactive.

Regarding `C=C(C)[C@H]1CC=C(C)C(=O)C1`, the outcome was inactive.

For the compound `c1ccc(Oc2ccccc2)cc1`, the result was inactive.

On to `O=C(O)c1ccc(S(=O)(=O)N(Cl)Cl)cc1`, for which the result was inactive.

For `C[C@]12CCC(=O)C=C1CC[C@@H]1[C@@H]2[C@@H](O)C[C@@]2(C)[C@H]1CC[C@]2(O)C(=O)CO`, the call was inactive.

On to `O=C(O)c1ccccc1C(=O)O`, for which the compound was called inactive.

For the compound `CCOC(=O)c1ccc(N)cc1`, the outcome was inactive.

As for `CCCOC(=O)c1ccccc1`, the call was inactive.

Turning to `O=C1c2ccccc2CCc2ccccc21`, the result was inactive.

`Brc1ccc(Br)c(Br)c1`: the result was inactive.
